Nrf2 ARE act: Nrf2 pathway activation; AID 624171; AREc32 ARE-luciferase reporter (MCF7-derived line), luminescence, 24 h; Potency, µM (titrated, usually from 46.1 µM), inactives show top-dose activation, usual class: activators; 0.31% of 410,000 active; also: potency is read from the fitted curve at half-maximal effect; % of control where 0% means no effect; nearly all actives have a fitted effect of over 65% in size
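ARE activation measured as luciferase luminescence (Steady-Glo, 30 min RT) in AREc32_Fluc cells after 24 hr compound exposure at 37 deg C, 5% CO2; cells seeded overnight at 1000/well in OPTI-MEM, 5% FBS.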
ELG1 DNA repair: inhibitors of ELG1-dependent DNA repair in HEK293T cells; HEK293T ELG1-luciferase reporter, luminescence, 16 h; DNA damage induced by 5-fluorouridine; Potency, µM (highest dose often 46.1 µM), for the others: top-dose activity change, negative = inhibition, actives largely listed as inhibitors; 2.3% of 330,000 active; also: potency is read from the fitted curve at half-maximal effect; % is scaled to controls: 0 for no effect and ±100 for the full control effect; nearly all actives have a fitted effect of over 55% in size
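Cells (2,000 per well) received 5-fluorouridine plus test compound or DMSO and were incubated 16 hr at 37 °C, 5% CO2. Luciferase activity was read by luminescence 30 min after ONE-Glo addition; signal suppression marked inhibition of damage-induced ELG1 function.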
BRCA1 expr up: increases BRCA1 expression; MCF7-BRCA1-FFLuc reporter, luminescence, 48 h; response scale: scaled: vehicle 0%, 10 µM genistein 100%; Potency, µM (titrated, usually from 46.1 µM), for inactives: top-dose activation, most hits filed as activators; 1.1% of 380,000 active; AID 624202; also: potency is read from the fitted curve at half-maximal effect; nearly all actives have a fitted effect of over 80% in size
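Reporter cells (MCF7, BRCA1 promoter-firefly luciferase) received library compounds across a concentration series for 48 h. End-point luminescence was measured and concentration-effect curves derived after normalization.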
IL2 activator: activates IL-2 in a cell-based reporter assay | IL-2 activation reporter assay, cell-based qHTS; stimulated with anti-CD3/CD4/CD28 beads; in transgenic mouse T cells | activation, % (series mostly up to about 46 µM) | 0.065% of 360,000 active; in the data active = activation above about 50%; inconclusive = mostly about 30% to 49%; also: 0% is about no effect
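EGFP and DsRed fluorescence is measured by plate cytometry in unstimulated transgenic mouse T cells exposed to compound for 60 minutes, then stimulated 18 hours at 37 degrees C with anti-CD3/anti-CD4 beads plus anti-CD28.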
ELG1 FLuc counter: luciferase inhibition in cell-free luciferin readout for ELG1 hits; shares compounds with ELG1 DNA repair; cell-free firefly luciferase luminescence counter-screen, ViewLux; Potency, µM (series often up to 46.1 µM), for the others: at the top dose activity change, negative = inhibition, usual class: inhibitors; 3% of 350 active; AID 624247; also: potency is read from the fitted curve at half-maximal effect; % is scaled to controls: 0 for no effect and ±100 for the full control effect
ELG1 Luc conf: human ELG1 repair inhibition, luciferase-tagged ELG1 confirmation; shares compounds with ELG1 DNA repair; HEK293T ELG1-luciferase levels, luminescence; cells co-treated with 5-fluorouridine; Potency, µM (highest dose often 46.1 µM), inactives show at the top dose activity change, negative = inhibition, actives largely listed as inhibitors; 68% of 670 active; AID 624248; also: potency is read from the fitted curve at half-maximal effect; % is scaled to controls: 0 for no effect and ±100 for the full control effect; nearly all actives have a fitted effect of over 55% in size
ELG1 MMS Luc: inhibits ELG1-dependent repair under MMS stimulation in HEK293T cells | Potency, µM (titrated, usually from 46.1 µM), for the others: top-dose activity change, negative = inhibition, hits mostly inhibitors | shares compounds with ELG1 DNA repair | HEK293T luciferase-tagged ELG1 level, MMS stimulated | 53% of 670 active; also: potency is read from the fitted curve at half-maximal effect; % is scaled to controls: 0 for no effect and ±100 for the full control effect; nearly all actives have a fitted effect of over 60% in size
ELG1 5FU viab: confirmation of ELG1 repair inhibitors: viability with 5FU; Potency, µM (top dose mostly 46.1 µM), for inactives: at the top dose activity change, negative = viability loss, actives largely listed as cytotoxic; cell viability with 5-FU, ELG1-dependent repair; AID 624250; 670 tested, under 10 active; shares compounds with ELG1 DNA repair;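 also: ELG1-luc HEK293T cells cotreated with 5-fluorouridine at 10 µM final; potency is read from the fitted curve at half-maximal effect; viability measured 16 h after compound addition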
ELG1 MMS cell: confirmation of ELG1 repair inhibitors: viability with MMS; shares compounds with ELG1 DNA repair; Cell viability with MMS, ELG1-dependent DNA repair; Potency, µM (series often up to 46.1 µM), without a hit: at the highest dose activity change, negative = viability loss, actives largely listed as cytotoxic; 33% of 670 active;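 also: ELG1-luc HEK293T cells co-treated with 10 µM MMS; potency is read from the fitted curve at half-maximal effect; viability read 16 h after compound addition; % is scaled to controls: 0 for no effect and ±100 for the full control effect; nearly all actives have a fitted effect of over 60% in size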
ELG1 unstim viab: unstimulated viability counter-screen for ELG1 repair hits | shares compounds with ELG1 DNA repair | cell viability counter-screen, unstimulated, luminescence | Potency, µM (titrated, usually from 45.9 µM), without a hit: top-dose activity change, negative = loss of viability, actives largely listed as cytotoxic | 8% of 900 active | AID 624252;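 also: potency is read from the fitted curve at half-maximal effect; compound exposure lasted 16 hours before reading; % is scaled to controls: 0 for no effect and ±100 for the full control effect; nearly all actives have a fitted effect of over 55% in size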
FLuc biochem: inhibits purified firefly luciferase, counter-screen for ELG1 hits; shares compounds with ELG1 DNA repair; purified firefly luciferase, luminescence counter-screen; Potency, µM (doses to about 57.5 µM), without a hit: at the highest dose activity, negative = inhibition, hits mostly inhibitors; 10% of 350 active; AID 624253; also: potency is read from the fitted curve at half-maximal effect; % is scaled to controls: 0 for no effect and ±100 for the full control effect
* marks the source's active call; other numbers are inactive results; ? = inconclusive; / = no result given; [ ] = dose if it differs, or a comment. Shown are actives, neighbours in structure and some others; about 3.1% of the full set was active somewhere. Unless noted, calls follow the shape of the dose curve; as a rule, active = well fitted curve in the direction sought with a large enough effect; inconclusive = small, poorly fitted or top-dose-only effect, or another doubt; inactive = no such curve, though single readings can be large; an effect the other way counts as inactive or inconclusive.

SMILES	Nrf2 ARE act	ELG1 DNA repair	BRCA1 expr up	IL2 activator	ELG1 Luc conf	ELG1 MMS Luc	ELG1 5FU viab	ELG1 MMS cell	ELG1 unstim viab	others
O=C1CCC/C1=c1\s/c(=C\c2cccnc2)c(=O)n1-c1ccccc1	0.8%	13µM*	-30.1%	16.3	8.89µM*	?	9.1%	-8.6%	-16.9%	ELG1 FLuc counter=-6.3%;FLuc biochem=-4.1%
Cc1ccc(N2CCN(C(=O)CCS(=O)(=O)c3cc4c(cc3Cl)NC(=O)CO4)CC2)c(C)c1	0.3%	/	/	/	/	/	/	/	/
Cc1ccc(C)c(OCc2cc(C(=O)N3CC[C@@H]4CCCC[C@H]4C3)no2)c1	3.5%	?	?	-0.9	/	/	/	/	/
COc1ccc(CCNC(=S)NC(=O)c2cc(OC)c(OC)c(OC)c2)cc1OC	-0.5%	1.83µM*	13.7%	-5.7	2.5µM*	0.5%	?	-1.1%	?
COc1ccc2cc3c(N)nn(C(=O)c4ccc(F)cc4)c3nc2c1	-0.3%	4.11µM*	26.5%	-0.6	2.5µM*	4.45µM*	8.2%	4.5%	-4.3%
Cc1ccc2oc(NC(=O)N3CCOCC3)cc(=O)c2c1	0.2%	3.55µM*	-49.4%	-0.8	18.6%	14.9%	-2.8%	-5.5%	-12.7%
O=C1CC(NC(=O)C(F)(F)F)c2cc3c(cc21)OCO3 (centres undefined)	3.4%	0.3%	4.8%	4.4	/	/	/	/	/
COc1ccc(S(=O)(=O)NCCc2nnc3ccc(SCC(=O)Nc4nc(C)cs4)nn23)cc1	0.5%	0.7%	54.0%	-0.2	-21.5%	10.3%	6.1%	-6.7%	-4.2%	ELG1 FLuc counter=0.9%;FLuc biochem=-3.3%
O=S(=O)(c1cccs1)N1CCN(c2ccc(O)cc2)CC1	8.5%	1.64µM*	-22.3%	2.1	-0.6%	25µM*	5.4%	?	?
O=C(/C=C/c1ccc(S(=O)(=O)N2CCOCC2)cc1)N1CCN(c2ccc(F)cc2)CC1	-0.7%	2.31µM*	-34.1%	-1.3	-27.9%	7.06µM*	-4.7%	?	?	ELG1 FLuc counter=-0.2%;FLuc biochem=-15.2%
CCOC(=O)N1CCN(C(=O)CSCC(=O)Nc2nc(-c3ccc(-c4ccccc4)cc3)cs2)CC1	0.7%	10.3µM*	2.0%	-2.2	/	/	/	/	15.8µM*	ELG1 FLuc counter=-9.0%;FLuc biochem=?
CCCOc1ccc(/C=C/C(=O)Nc2sc(C)c(C)c2C(=O)OCC)cc1OC	0.0%	/	/	/	/	/	/	/	/
O=C(Nc1ccccc1)Nc1ccccn1	?	?	54.8%	-3.4	/	/	/	/	/
CC(=O)NC(c1cccc(F)c1)c1nc(-c2cc3ccccc3o2)cs1 (centres undefined)	6.5%	/	-37.1%	-0.6	/	/	/	/	/
CSc1nc2ccc3nc(NC(=O)c4ccc(Cl)s4)sc3c2s1	3.9%	9.6%	-23.8%	-0.3	/	/	/	/	/
C=CC[C@@H](CC(=O)OC(C)(C)C)C(=O)OC[C@@H]1CCCN1C(=O)[C@@H](CC=C)CC(=O)N[C@@H](CO)Cc1ccccc1	0.5%	0.4%	-0.4%	-2.0	/	/	/	/	/
O=S(=O)(c1c(Cl)cc(Br)cc1Cl)N1CCN(C(=S)NC2CC2)CC1	2.5%	4.11µM*	-40.6%	-0.7	3.97µM*	15.8µM*	?	14.1µM*	-12.4%
O=C(Nc1ccc(F)cc1)c1ccc2c(=O)n(CC3CCCO3)c(=S)[nH]c2c1 (centres undefined)	-0.6%	4.11µM*	-12.6%	-0.7	5.6µM*	22.3µM*	?	?	-20.3%
O=C(Nc1nonc1NC(=O)c1cccs1)c1cccs1	6.8%	4.11µM*	0.0%	2.7	?	4.45µM*	-5.1%	4.99µM*	?
CC(C)Cn1c(N)c(C(=O)COC(=O)CC23CC4CC(CC(C4)C2)C3)c(=O)n(C)c1=O	-0.3%	3.66µM*	-52.6%	-0.4	1.99µM*	1.12µM*	-23.6%	0.996µM*	15.8µM*
O=c1c2ccccc2oc2ccc(-c3ccoc3)cc12	/	/	/	/	/	/	/	/	?
COC(=O)c1ccc(NC(=O)N2CCC(CN3CCc4ccccc4C3)CC2)cc1	8.1%	/	/	/	/	/	/	/	/
CC1Cc2cc(-c3csc(NC(=O)Cc4ccccc4)n3)ccc2N1S(C)(=O)=O (centres undefined)	5.5%	7.31µM*	-81.2%	2.7	12.6µM*	5.61µM*	?	?	15.8µM*	ELG1 FLuc counter=?;FLuc biochem=-7.8%
CCOC(=O)C1CCCN(C(=O)c2ccc(-c3ccccc3)cc2)CC1 (centres undefined)	-0.2%	/	0.0%	0.1	/	/	/	/	/
Cc1ccc(NC(=O)c2nc[nH]c2C(=O)NCCCCNC(=O)c2[nH]cnc2C(=O)Nc2ccc(C)cc2)cc1	-0.3%	0.731µM*	-6.2%	-0.7	1.26µM*	1.77µM*	-23.1%	?	-11.9%	ELG1 FLuc counter=-0.3%;FLuc biochem=-3.1%
COc1ccc(-c2nc(CCNC(=O)c3ccccc3)cs2)cc1OC	3.5%	/	/	/	/	/	/	/	/
O=C1NC(=Nc2ccccc2)S/C1=C\c1ccccc1	?	?	-5.8%	-0.2	/	/	/	/	/
COCCn1c(N)c(C(=O)NCC2CCCO2)c2nc3ccccc3nc21 (centres undefined)	-0.1%	?	-59.4%	0.1	/	/	/	/	/
COc1ccccc1-n1nc(-c2ccccc2)c2cnc3cc(C(F)(F)F)ccc3c21	0.2%	/	4.2%	/	/	/	/	/	/

Screening results (PubChem)
